PABP1 MLLE inh = inhibitors of PABP1 MLLE–PAM2 peptide binding, primary screen, biochemical, fluorescence polarization, FITC-PAM2, GST-MLLE | hit rate 0.36% among 360,000 | Polyadenylate-binding protein 1 (Homo sapiens), P11940 | inhibition, % at 20 µM | AID 588489, 2011; in the data active means inhibition above about 35%, passing the limit was not always enough
ABCB6 inh MLPCN = ABCB6 transporter inhibitors, primary screen, K562-ABCB6 cells, flow cytometry, MLPCN library | hit rate 0.19% among 360,000 | AID 602162, 2011 | K562-ABCB6 porphyrin accumulation, 1 h; hits give low values | fluorescence ratio to DMSO, % at 10 µM;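 active means fluorescence ratio to DMSO below 75%, the collection mean minus 3 SD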;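 further: signal is porphyrin accumulated inside mitochondria; lower ratio means ABCB6 inhibition with less porphyrin fluorescence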
Target sequence (Q9NP58 whole entry, looked up): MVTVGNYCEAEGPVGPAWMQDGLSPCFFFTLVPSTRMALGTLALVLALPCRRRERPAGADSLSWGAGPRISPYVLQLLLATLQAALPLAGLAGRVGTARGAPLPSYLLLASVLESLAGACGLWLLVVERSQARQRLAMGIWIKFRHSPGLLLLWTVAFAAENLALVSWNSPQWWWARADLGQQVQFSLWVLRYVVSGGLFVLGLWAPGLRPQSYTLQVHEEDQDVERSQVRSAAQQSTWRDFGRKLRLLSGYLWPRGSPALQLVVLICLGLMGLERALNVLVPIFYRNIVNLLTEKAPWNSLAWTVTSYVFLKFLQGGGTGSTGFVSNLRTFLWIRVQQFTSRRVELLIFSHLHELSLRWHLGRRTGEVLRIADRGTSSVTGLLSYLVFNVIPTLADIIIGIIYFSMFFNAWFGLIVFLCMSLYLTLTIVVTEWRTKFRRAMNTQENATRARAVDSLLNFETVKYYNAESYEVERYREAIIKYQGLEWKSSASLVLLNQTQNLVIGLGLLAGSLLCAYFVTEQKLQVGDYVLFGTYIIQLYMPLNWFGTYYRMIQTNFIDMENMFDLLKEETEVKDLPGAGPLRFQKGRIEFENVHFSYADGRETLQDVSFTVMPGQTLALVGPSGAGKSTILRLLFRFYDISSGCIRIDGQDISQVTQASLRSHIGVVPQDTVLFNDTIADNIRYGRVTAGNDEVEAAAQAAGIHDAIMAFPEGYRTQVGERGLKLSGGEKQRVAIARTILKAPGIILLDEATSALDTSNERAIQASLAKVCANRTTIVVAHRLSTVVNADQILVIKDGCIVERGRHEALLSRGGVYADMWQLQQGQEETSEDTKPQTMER
PHOSPHO1 block = PubChem AID 1565; inhibition, % at 13.3 µM; hit rate 1.1% among 290,000; Phosphoethanolamine/phosphocholine phosphatase (Homo sapiens), Q8TCT1; recombinant PHOSPHO1, absorbance phosphatase assay; in the data active means inhibition above about 60%
eIF4H inh = human eIF4H binding inhibitors, primary screen, translation initiation inhibitor project, biochemical, uHTS, fluorescence polarization; Eukaryotic translation initiation factor 4H (Homo sapiens), Q15056; inhibition, % at 35 µM; hit rate 0.94% among 290,000; eIF4H fluorescence polarization binding assay; AID 2012, 2009;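 further: calls also rest on retests at 20 µM and on dose response follow-up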
AI-2 QS modul = Vibrio harveyi AI-2 quorum sensing modulators, primary screen, JMH597 strain, luminescence/OD600 ratio. hit rate 0.4% among 300,000. AID 2094, 2009. activity change, % at 7.5 µM. Vibrio harveyi JMH597 AI-2 luminescence/OD600 ratio, 9 h; hits give low values; strain lacks LuxN and CqsS sensors; 0 = neutral-control median; in the data active means activity change below about -75%, passing the limit was not always enough;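 further: luminescence divided by OD600 gain over 9 h not by final OD600 alone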
PABP polyA inh = PABP poly(A) RNA binding inhibitors, primary screen, biochemical, fluorescence polarization, uHTS; Polyadenylate-binding protein 1 (Homo sapiens), P11940; calls only at 35 µM; hit rate 1% among 290,000; AID 2014, 2009;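 further: calls also rest on retests at 20 µM and on dose response follow-up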
A number is an active result; n = inactive; x = no result shown; + = active, no number. In the library only some 2.6% were active in any assay of this set; here they are far more common. Unless noted, how the calls were made is not given here.

SMILES	PABP1 MLLE inh	ABCB6 inh MLPCN	PHOSPHO1 block	eIF4H inh	AI-2 QS modul	PABP polyA inh
Oc1[nH]c2ccc(Br)cc2c1N=NC(=S)N1CCOCC1	n	n	91.8	n	n	n
CCc1nc2c(OCCOc3ccc(F)cc3)cccn2c1N(C)C(=O)c1ccco1	n	n	x	x	x	x
N#CC1=C2SCC(O)(c3ccccc3)N2C(=O)CC1c1ccccc1 (stereo not given)	n	n	n	n	n	n
COc1ccc(Cl)cc1-c1nc(SCC(=O)N(C)C)n[nH]1	n	n	n	n	n	n
Nn1c(SCc2nc3ccccc3[nH]2)nnc1-c1ccccc1	n	n	n	n	n	n
CC(C)(C)S(=O)N1Cc2cc(C(=O)N3CCc4ccccc4C3)nc(-c3cccc(-c4ccncc4)c3)c2[C@H]1CCO (stereo not given in full)	n	n	x	x	x	x
Cc1ccc(S(=O)(=O)NCCN=C(CN2CCOCC2)NS(=O)(=O)c2ccc(C)cc2)cc1	n	n	n	n	n	n
COc1ccccc1OCc1nnc(SCC(=O)NCc2ccco2)n1Cc1ccco1	n	n	65	n	n	n
CCn1c(-c2cc(OC)c(OC)c(OC)c2)n[nH]c1=S	n	n	n	n	n	n
CC1(C)Cc2ccccc2-c2n[nH]c(=S)n21	n	n	96	n	n	n
Cc1ccc(S(=O)(=O)C(C#N)c2nc3ccccc3nc2N2CC(C)OC(C)C2)cc1C (stereo not given)	n	n	78	85	n	+
CCCCCC1CCC(C(=O)O)CC1 (stereo not given)	n	n	n	n	n	n
CCN(CC)CCn1c(SCC(=O)NCc2ccccc2)nc2c(sc3ccccc32)c1=O	n	n	n	4.5	n	+
FC(F)(F)c1ccc2c(c1)NCC1CCCN21 (stereo not given)	n	n	n	53	n	+
N/C(=N/OC(=O)c1ccccc1Cl)c1ncc([N+](=O)[O-])s1	n	n	n	n	-86	n
O=C(Nc1cccc(OC(F)(F)F)c1)C1Cc2c(-c3ccccc3Oc3ccccc3)ccnc2O1 (stereo not given)	n	n	x	x	x	x
CCn1c(-c2csc(-c3ccc(Cl)cc3)n2)n[nH]c1=S	n	n	83	n	n	n
Cc1c(C(=O)NCc2ccccc2C(F)(F)F)sc(=O)n1Cc1ccc2c(c1)OCO2	n	n	x	x	x	x
O=C1COC(c2ccccc2O)=NN1CCCl	n	n	x	x	x	x
CC(C)(C)c1ccc(C(=O)CC(Sc2ccc(Cl)cc2)C(=O)O)cc1 (stereo not given)	46	n	n	n	n	n
CC(=O)Oc1ccccc1Cn1c(C)c(C(=O)NCc2cccc(Cl)c2)sc1=O	n	n	x	x	x	x
COc1cccc(/C=C2\Oc3cc(OCC(=O)N4CCCC4)ccc3C2=O)c1OC	n	n	n	x	n	x
COCCNC(=O)C1CCCN(C(=O)c2nc3ccccc3s2)CC1 (stereo not given)	n	n	x	x	x	x
COC(=O)CSc1nc2nc(C)c(Br)cc2[nH]1	n	n	73	n	n	n
CCOc1cc(OCC)cc(C(=O)N2CCC[C@H]2C(=O)N2CCC[C@H]2C(=O)NCc2ccccn2)c1	x	n	x	x	x	x
SMILES	PABP1 MLLE inh	ABCB6 inh MLPCN	PHOSPHO1 block	eIF4H inh	AI-2 QS modul	PABP polyA inh
Cc1ccc(N(CC(N)=O)C2SC(=O)N(Cc3ccccc3)C2=O)cc1 (stereo not given)	42	n	n	n	n	n
Cc1cccc(S(=O)(=O)C(C#N)c2nc3ccccc3nc2N2CC(C)OC(C)C2)c1 (stereo not given)	n	n	n	n	n	n
CC(C)C(=O)Nc1ccc(NC(=S)NC(=O)c2ccc([N+](=O)[O-])cc2)cc1	42	n	n	n	n	n
CCc1ccc(N2CSC3=C(C#N)C(c4cccs4)CC(=O)N3C2)cc1 (stereo not given)	n	n	73	n	n	n
Cc1cc(F)ccc1C(O)c1ncc(-c2ccccc2Cl)[nH]1 (stereo not given)	n	n	x	x	x	x
Cn1cnnc1SCc1ccc(-c2ccc(Br)cc2)o1	n	n	84.6	n	n	n
N#Cc1c(SCC(=O)Nc2nncs2)sc2c(O)cc(=O)[nH]c12	n	n	n	101	n	+
COC(=O)[C@]12CCCCC=C1N(Cc1cccc3ccccc13)C(=O)[C@H](CC(=O)N1CCCCC1)C2	x	n	x	x	x	x
COc1ccccc1NC(=S)NNC(=O)c1cc(C)nn1C	n	n	67	n	n	n
CN1CCN(C(=O)c2ccc3c(=O)n(Cc4ccco4)c(=S)[nH]c3c2)CC1	n	n	69	n	n	n
O=c1c2c3c(sc2[nH]c(=S)n1Cc1ccco1)CCC3	n	n	n	81	n	+
Cc1ccc(-c2n[nH]c(=S)n2/N=C/C=C\c2ccccc2[N+](=O)[O-])cc1	n	n	92	n	n	n
CCC1CCC2(CC1)NNC(=S)NN2	n	n	97	n	n	n
O=C(NCc1cccnc1)c1csc([C@@H]2C[C@H](O)[C@@H](CO)O2)n1	n	n	x	x	x	x
O=C(Nc1nc(-c2ccncc2)cs1)c1ccco1	n	n	n	84	n	n
CCOc1ccccc1NC(=S)NNS(=O)(=O)c1c(C)cc(C)cc1C	41.3	n	n	n	n	n
COc1ccc(C(NC(=O)C2CCN(Cc3ccc(Oc4ccccc4)cc3)CC2)c2ccccn2)cc1 (stereo not given)	n	n	x	x	x	x
COc1ccc(-c2nc(SCC(=O)NCc3ccco3)c(-c3ccccc3)[nH]2)cc1OC	n	n	63	n	n	n
CCOC(=O)c1sc2nc(C3CC3)cc(-c3ccc(OC)cc3)c2c1N	n	n	73.8	n	n	n
CCCCNC(=O)c1ccc(Cc2cn(C)c3ccccc23)nc1	n	n	x	x	x	x
CN(CCOC(=O)c1ccco1)Cc1ccccc1	n	n	n	n	n	n
Cc1cccc(C)c1-n1nnnc1C(c1ccnc2ccccc12)N(CCN(C)C)Cc1ccccc1 (stereo not given)	x	n	x	x	x	x
Cc1cccc(NCCC#N)c1	n	n	n	n	n	+
N#Cc1c2n(c(=S)n(-c3ccccc3)c1=O)CCCCC2	n	n	63.8	n	n	n
CCc1cc2c(=O)nc3n(c2s1)Cc1ccccc1/C3=C(/O)c1ccccc1Cl	n	n	n	n	n	n
CCc1cc(C(=O)NNC(=S)NC(C)c2ccccc2)cs1 (stereo not given)	n	n	65	n	n	n
CCOc1ccc(S(=O)(=O)NC2CCCCCC2)cc1	n	n	n	n	n	n
OC(c1cccc(CN2CCCCC2)c1)c1ncc(-c2ccccc2Cl)[nH]1 (stereo not given)	n	n	x	x	x	x

Screening data from PubChem.
